# Test results as given in PubChem BioAssay (NCATS).
# A number with no mark means an inactive call. Results filed as inconclusive are left out. Calls of active or inactive are those of the source. Unless noted, calls follow the shape of the dose curve; as a rule, active = well fitted curve in the direction sought with a large enough effect; inconclusive = small, poorly fitted or top-dose-only effect, or another doubt; inactive = no such curve, though single readings can be large; an effect the other way counts as inactive or inconclusive.
# Experiments:
# [1] = qHTS assay for small molecule agonists of the antioxidant response element (ARE) signaling pathway (AID 651741; active = well fitted activation curve with a large enough effect in the signal ratio; the % refers to the signal ratio; also: potency is read from the fitted curve at half-maximal effect); settings: HepG2 ARE-bla reporter, beta-lactamase FRET ratio, 16 h
# In short: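 Beta-lactamase reporter under ARE control in HepG2 cells, 2,000 per well, was induced by 16 h compound treatment at 37 C. Read-out was fluorescence from LiveBLAzer B/G FRET substrate after 2 h at room temperature.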
# [2] = qHTS assay for small molecule activators of the p53 signaling pathway (AID 651743; active = well fitted activation curve with a large enough effect in the signal ratio, not every such curve was filed as active; the % refers to the signal ratio; also: % of control where 0% means no effect); settings: HCT-116 p53RE-bla, beta-lactamase FRET ratio, 16 h; hits give high values
# In short: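 After 16 hours compound treatment at 37 C, HCT-116 cells stably expressing p53RE-driven beta-lactamase were loaded with LiveBLAzer B/G FRET substrate for 2 hours at room temperature. Fluorescence intensity served as the p53 activation read-out.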
# [3] = qHTS assay for small molecule disruptors of the mitochondrial membrane potential - 1 hr assay (AID 651754; calls by dose curve; also: potency is read from the fitted curve at half-maximal effect; nearly all actives have a fitted effect of over 35% in size)
# In short: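 Mitochondrial potential in living HepG2 cells after 1 hr compound treatment at 37C was read with Mito-MPS dye added for a further 30 min. Red aggregate and green monomer fluorescence were measured; loss of potential leaves dye as cytoplasmic monomers.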
# [4] = biological target: Tumor necrosis factor (Homo sapiens) (UniProt P01375); assay: qHTS assay to identify small molecules that stimulate Tumor Necrosis Factor-alpha (TNF-alpha) secretion (AID 651757; active = well fitted curve in the direction sought with a large enough effect in the signal ratio; the % refers to the signal ratio; also: 0% is about no effect); settings: Human cells, HTRF 665/615 ratio; series mostly up to 92.2 µM
# In short: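 Secreted TNF-alpha quantified by TR-FRET sandwich of two labeled anti-TNF-alpha antibodies, incubated 3 hr at room temperature. Preceded by 17 hr, 37 C compound treatment of THP-1 cells at 3000 cells/well.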
# [5] = qHTS assay to identify small molecules that stimulate interleukin-8 (IL-8) secretion (AID 651758; active = well fitted activation curve with a large enough effect in the signal ratio; the % refers to the signal ratio; also: 0% is about no effect); settings: HTRF ratio (665/615); series mostly up to 92.2 µM
# In short: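 Secreted IL-8 measured homogeneously by TR-FRET (two labelled anti-IL-8 antibodies, 1-3 h at room temperature) after a 16 h, 37 C compound treatment of THP-1 cells at 2000 cells/well.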
# [6] = qHTS assay for environmental chemicals that activate the Aryl hydrocarbon Receptor (AhR) signaling pathway (AID 651777); settings: 1A2-DRE human hepatoma cells, luciferase, 24 h; activation: hits give high values; also: nearly all actives have a fitted effect of over 15% in size; also: potency is read from the fitted curve at half-maximal effect; as to activation: % of control where 0% means no effect
# In short: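 Quantitative HTS in stably transfected human liver-derived cells whose luciferase gene sits downstream of the CYP1A2 promoter and dioxin response element. After 24 hr exposure at 37 C, One-Glo luminescence was measured.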
# [7] = biological target: Peroxisome proliferator-activated receptor alpha (Homo sapiens) (UniProt Q07869); assay: qHTS assay for small molecule agonists of the peroxisome proliferator-activated receptor alpha (PPARalpha) signaling pathway (AID 651778); settings: PathHunter PPARalpha complementation, chemiluminescence, 6 h; hits give high values; also: % of control where 0% means no effect
# In short: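 Chemiluminescence from complemented enzyme reported PPARalpha activation in cells after 6 hr of compound treatment at 37 C. The detection reagent was incubated for 60 min at room temperature, and compounds were scored as agonists.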
# [8] = biological target: Nuclear receptor ROR-gamma (Homo sapiens) (UniProt P51449); assay: qHTS assay for small molecule antagonists of the retinoid-related orphan receptor gamma (ROR-gamma) signaling pathway (AID 651802); settings: ROR-gamma antagonist cell reporter assay; series mostly up to 92.2 µM;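 also: CHO cells with doxycycline-induced ROR-gamma expression; luciferase reporter luminescence driven by ROR response element; % is scaled to controls: 0 for no effect and ±100 for the full control effect; nearly all actives have a fitted effect of over 60% in size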
# In short: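 Luminescence (One-Glo, 30 min RT) measured 16 h after compound addition and doxycycline induction at 37C. Reporter: RORE-luciferase under TET-inducible ROR-gamma in CHO cells.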
# [9] = qHTS assay for small molecule activators of the nuclear factor-kappa B (NF-kB) signaling pathway (AID 651749; active = well fitted activation curve with a large enough effect in the signal ratio; the % refers to the signal ratio; also: % of control where 0% means no effect); settings: NF-kB-bla ME-180 cells, beta-lactamase FRET ratio, 16 h; hits give high values
# In short: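 Activation measured after 16 hr compound treatment at 37C, 5% CO2, of 2,000 ME-180 cells/well stably expressing an NF-kB response element–driven beta-lactamase reporter, via FRET-disruption fluorescence.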
# [10] = qHTS assay for small molecule disruptors of the mitochondrial membrane potential - 5 hr assay (AID 651755; calls by dose curve; also: potency is read from the fitted curve at half-maximal effect; nearly all actives have a fitted effect of over 40% in size); settings: JC-1-type ratio dye
# In short: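 Membrane-potential dye readout: red aggregate (540 ex/590 em) versus green monomer (490 ex/535 em) fluorescence after 30 min dye loading, following 5 hr compound exposure at 37C of overnight-plated HepG2 cells.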
# Sequence of Peroxisome proliferator-activated receptor alpha (Homo sapiens) (Q07869 whole entry, looked up): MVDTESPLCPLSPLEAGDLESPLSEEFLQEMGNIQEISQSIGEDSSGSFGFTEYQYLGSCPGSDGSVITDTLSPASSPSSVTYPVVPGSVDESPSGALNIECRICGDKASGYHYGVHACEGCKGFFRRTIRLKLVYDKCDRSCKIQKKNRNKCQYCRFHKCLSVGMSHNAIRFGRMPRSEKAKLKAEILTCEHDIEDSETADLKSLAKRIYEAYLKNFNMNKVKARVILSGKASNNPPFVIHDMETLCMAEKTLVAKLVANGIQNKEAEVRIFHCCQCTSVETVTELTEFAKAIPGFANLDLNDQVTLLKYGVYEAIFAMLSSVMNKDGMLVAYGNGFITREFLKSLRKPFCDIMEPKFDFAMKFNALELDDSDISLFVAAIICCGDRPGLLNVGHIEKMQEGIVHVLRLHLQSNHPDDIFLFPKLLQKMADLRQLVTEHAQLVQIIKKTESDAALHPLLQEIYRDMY
# Sequence of Nuclear receptor ROR-gamma (Homo sapiens) (P51449 whole entry, looked up): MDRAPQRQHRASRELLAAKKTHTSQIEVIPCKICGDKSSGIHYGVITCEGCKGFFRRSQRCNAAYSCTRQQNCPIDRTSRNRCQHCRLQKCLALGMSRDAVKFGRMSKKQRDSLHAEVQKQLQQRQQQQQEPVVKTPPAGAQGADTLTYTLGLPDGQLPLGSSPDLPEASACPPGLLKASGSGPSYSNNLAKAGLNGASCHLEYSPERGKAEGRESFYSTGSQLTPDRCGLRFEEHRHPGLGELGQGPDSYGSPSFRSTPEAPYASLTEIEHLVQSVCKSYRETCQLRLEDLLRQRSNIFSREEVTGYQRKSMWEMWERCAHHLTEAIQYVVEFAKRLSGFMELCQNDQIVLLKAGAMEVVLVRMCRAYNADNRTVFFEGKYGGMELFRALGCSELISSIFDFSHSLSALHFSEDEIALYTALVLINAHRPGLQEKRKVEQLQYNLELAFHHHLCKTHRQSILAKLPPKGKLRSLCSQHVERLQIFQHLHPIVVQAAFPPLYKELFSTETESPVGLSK
# Sequence of Tumor necrosis factor (Homo sapiens) (P01375 whole entry, looked up): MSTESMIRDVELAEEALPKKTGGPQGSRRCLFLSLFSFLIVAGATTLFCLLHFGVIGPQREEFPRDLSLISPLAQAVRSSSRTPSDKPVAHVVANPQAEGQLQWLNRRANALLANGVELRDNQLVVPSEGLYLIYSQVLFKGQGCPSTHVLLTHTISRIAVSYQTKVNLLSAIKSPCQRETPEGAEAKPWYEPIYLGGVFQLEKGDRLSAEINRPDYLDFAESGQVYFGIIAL
Structure (SMILES),Potency [1],activation [2],Potency [3],outcome [4],outcome [5],Potency [6],max response [7],outcome [8],activation [9],Potency [10],activation [6]
Cc1ccc(N)cc1O,42.2 µM (active),1.03%,23.7 µM (active),inactive,inactive,44.7 µM (active),-3.15%,inactive,,,
Nc1ccccc1N,18.8 µM (active),9.56%,3.76 µM (active),,,,-5.51%,inactive,-0.857%,5.96 µM (active),
CC(=O)O[C@@H]1CC(C)=C2[C@H]1[C@H](C)CC[C@H]2/C=C(\C)C(=O)O,,-5.82%,,inactive,,,-0.232%,inactive,0.932%,,-0.287%
CC(=O)O[C@H]1C(=O)[C@@]2(C)[C@H]([C@H](OC(=O)c3ccccc3)[C@]3(O)C[C@H](OC(=O)[C@H](O)[C@@H](NC(=O)c4ccccc4)c4ccccc4)C(C)=C1C3(C)C)[C@]1(OC(C)=O)CO[C@@H]1C[C@@H]2O,,23.6%,,,,,-1.23%,,4.74%,,0.595%
